# This is a sample that favours compounds with a hit; in the whole collection about 1.2% have one here.
# GCN5L2 inh – blocks human GCN5L2 histone acetyltransferase; 390,000 tested, 0.21% active; Potency, µM (top dose mostly 58.9 µM), inactives show at the top dose activity change, negative = inhibition, actives largely listed as inhibitors; GCN5L2 HAT assay, ThioGlo1 CoA-SH fluorescence; Q92830; AID 504327
# Target sequence (Q92830 whole entry, looked up): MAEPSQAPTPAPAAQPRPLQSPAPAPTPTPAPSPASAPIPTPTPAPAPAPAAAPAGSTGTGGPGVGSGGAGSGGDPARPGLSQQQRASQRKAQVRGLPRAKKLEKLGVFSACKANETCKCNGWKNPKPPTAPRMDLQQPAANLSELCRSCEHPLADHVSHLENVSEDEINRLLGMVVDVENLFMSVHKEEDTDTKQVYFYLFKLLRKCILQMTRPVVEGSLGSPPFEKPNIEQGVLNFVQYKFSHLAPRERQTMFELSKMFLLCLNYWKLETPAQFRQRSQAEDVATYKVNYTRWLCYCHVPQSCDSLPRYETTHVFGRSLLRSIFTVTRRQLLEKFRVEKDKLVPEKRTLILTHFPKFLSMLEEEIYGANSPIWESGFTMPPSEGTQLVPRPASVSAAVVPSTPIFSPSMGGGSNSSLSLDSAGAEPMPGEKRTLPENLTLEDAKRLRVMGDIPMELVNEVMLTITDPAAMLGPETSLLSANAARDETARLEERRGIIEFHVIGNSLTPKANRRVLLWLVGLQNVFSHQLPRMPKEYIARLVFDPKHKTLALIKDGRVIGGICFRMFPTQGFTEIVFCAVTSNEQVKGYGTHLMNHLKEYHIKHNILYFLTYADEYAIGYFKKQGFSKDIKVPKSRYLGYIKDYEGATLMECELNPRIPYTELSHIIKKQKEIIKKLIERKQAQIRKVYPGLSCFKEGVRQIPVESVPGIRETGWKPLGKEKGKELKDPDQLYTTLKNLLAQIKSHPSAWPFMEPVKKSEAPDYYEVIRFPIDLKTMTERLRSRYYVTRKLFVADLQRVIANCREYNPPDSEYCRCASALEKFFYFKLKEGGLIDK
#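 Fluorescence readout, Ex340nm/Em540nm: ThioGlo1 (50uM final) reacts with free CoA thiol released as 20nM GCN5L2 acetylates H3(1-25) peptide (75uM) using acetyl-CoA (70uM). Compound and enzyme sat 15 min beforehand; 20 min room-temperature reaction.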
# TRb SRC2 PPI – inhibitors of human thyroid hormone receptor beta-SRC2 interaction. TRbeta-SRC2 peptide binding, fluorescence polarization; receptor liganded with 1 µM T3. Potency, µM (highest dose often 106 µM), inactives show at the top dose activity change, negative = inhibition, hits mostly inhibitors. 280,000 tested, 0.065% active. P10828;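 also: plate controls were bound peptide for no effect and peptide without receptor for full effect; nearly all actives have a fitted effect of over 50% in size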
#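 Assay buffer: 20 mM Tris-HCl, 100 mM NaCl, 10% glycerol, 1 mM EDTA, 0.01% NP-40, 1 mM DTT, 1 uM T3, 5% DMSO; TRb LBD 0.6 uM, Texas Red SRC2 20 nM; FP after 5 hr.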
# VDR inhibitor – inhibitors of human vitamin D receptor; 400,000 tested, 0.93% active; VDR-SRC2-3 peptide fluorescence polarization, 2 h; P11473; Potency, µM, inactives show max response, negative = inhibition, most hits filed as inhibitors
#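 FP read-out; VDR + SRC2-3 coactivator peptide; 23 nl compound by pintool; 2 h RT incubation; reagents held at 4 deg C, protected from light.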
# TexasRed fluor – counter-screen for TRb-SRC2 inhibitors: fluorescence interference. TRb/SRC2 Texas Red total fluorescence interference. Potency, µM (top dose mostly 106 µM), without a hit: top-dose fluorescence change, negative = quenching. 280,000 tested, 0.29% active. AID 1479; active = well fitted curve in either direction with a large enough effect; inconclusive = small, poorly fitted or top-dose-only effect
#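 Human TRb ligand-binding domain at 0.6 uM with 20 nM Texas Red SRC2 peptide in Tris buffer containing 1 uM T3 and 5% DMSO, incubated with compound 5 h at ambient temperature. Total fluorescence (555/632 nm) calculated as parallel + 2 × perpendicular.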
# GoLoco inh red – blocks human Gai1 binding to RGS12 GoLoco peptide, red readout | P63096 | Gai1:RGS12 GoLoco peptide FP, rhodamine, 10 min | Potency, µM (top dose mostly 61.6 µM), inactives show at the highest dose activity, negative = inhibition, usual class: inhibitors | 230,000 tested, 0.44% active; active = well fitted inhibition curve with a large enough effect, not every such curve was filed as active; inactive = no such curve, though single readings can be large or run the other way; also: nearly all actives have a fitted effect of over 30% in size
# Active calls of the source: *; ? = inconclusive; nt = not tested or not shown; [ ] = dose if it differs, or a comment. Unless noted, calls follow the shape of the dose curve; as a rule, active = well fitted curve in the direction sought with a large enough effect; inconclusive = small, poorly fitted or top-dose-only effect, or another doubt; inactive = no such curve, though single readings can be large; an effect the other way counts as inactive or inconclusive. Unless noted, % is scaled to controls: 0 for no effect and ±100 for the full control effect; potency is read from the fitted curve at half-maximal effect.
SMILES,GCN5L2 inh,TRb SRC2 PPI,VDR inhibitor,TexasRed fluor,GoLoco inh red
O=C1OC(c2ccccc2)c2ccccc21 (configuration not stated),-4%,-8%,-13%,-2%,3%
FC(F)(F)c1cc(NC(=S)Nc2ccc3cc4ccccc4cc3c2)cc(C(F)(F)F)c1,nt,-6%,22µM*,-1%,0%
Cc1ccc2oc(C(=O)Nc3ccc(S(=O)(=O)Nc4nc(C)cc(C)n4)cc3)cc(=O)c2c1,-16%,-2%,17%,32µM*[quencher],nt
CC(=O)OCCCNc1cc(SCc2ccco2)c2nonc2c1[N+](=O)[O-],35%,-3%,79µM*,-6%,-29%
CCCCCCCCCCCCCCCCOCCOCCOCCOCCOCCOCCOCCOCCOCCOCCOCCOCCOCCOCCOCCOCCOCCOCCOCCOCCO,5%,nt,2%,nt,nt
Cc1ccc(OCc2nnc(SCC(=O)O)n2N)cc1,-10%,3%,0%,-6%,59%
COc1cc([C@@H]2Oc3cc([C@H]4Oc5cc(O)cc(O)c5C(=O)[C@H]4O)ccc3O[C@H]2CO)ccc1O,nt,11%,nt,-13%,54%
CCN(CC)c1ccc(NC(=O)C(NS(=O)(=O)c2cccs2)C(C)C)c(C)c1 (configuration not stated),-17%,-18%[53 µM],-11%,4.5µM*[quencher],nt
Cc1ccc(C)c(S(=O)(=O)/N=C2\C=C(NS(=O)(=O)c3ccccc3)C(=O)c3ccccc32)c1,-3%,nt,-15%,nt,nt
CNC(=O)CO/N=C/c1ccc(N(C)C)cc1,-8%,4%,6%,0%,-3%
COc1ccc(C2Nc3ccccc3C(=O)N2c2ccc(Cl)cc2)cc1COc1ccc(NC(C)=O)cc1 (configuration not stated),nt,nt,-20%,nt,nt
COc1ccc([C@@H](Nc2ccccn2)c2cc(C(C)(C)C)cc(C(C)(C)C)c2O)cc1,nt,nt,nt,nt,5%[14.2 µM]
COc1ccc2c(CC(=O)OCC(=O)Nc3ccc4c(c3)OCO4)coc2c1,1%,5%,18µM*,-4%,4%
NC(=O)c1cc(N2C(=O)C=CC2=O)ccc1Cl,?,-5%,20µM*,0%,-27%
N=C(N)C(N=Nc1ccccc1)C(=N)N (configuration not stated),nt,nt,nt,nt,-4%[14.2 µM]
Cc1cc(C)nc(NC(=S)NC(=O)c2ccccc2F)n1,nt,nt,6%,nt,nt
CCOc1ccc(/C=C(\C#N)C(=O)Nc2sc3c(c2C(=O)OC)C(C(=O)OC)CC3)cc1OC (configuration not stated),?,1%,20µM*,?,nt
CCOC(=O)C1=C(N)Oc2ccc(Br)cc2C1C(C#N)C(=O)OCC (configuration not stated),-23%,1%,5.6µM*,-1%,31%
O=C(Nc1n[nH]c(=S)s1)c1ccco1,32µM*,nt,-23%,nt,nt
O=C(N/N=C1/CCCc2ccccc21)c1cc([N+](=O)[O-])cc([N+](=O)[O-])c1,-8%,-2%,nt,-2%,1%
Cc1cc2nc(/C(C#N)=C/c3ccncc3)[nH]c2cc1C,-9%,4%,22µM*,-1%,23%
CCCC(=O)OCCNc1cc(SCc2ccco2)c2nonc2c1[N+](=O)[O-],-3%,-10%,?,6%,-2%
NC(=O)c1ccc(NC(=O)c2cncn2-c2ccccc2)cc1,-2%,nt,79µM*,nt,nt
Cc1cc(Nc2ccc(O)cc2)ccc1N,1%,?,?,27%,28µM*
COc1cccc(NC(=O)C(=O)NCC(c2cccnc2)N2CCN(c3ccccc3)CC2)c1 (configuration not stated),-4%,-17%,7%,100µM*[quencher],nt
SMILES,GCN5L2 inh,TRb SRC2 PPI,VDR inhibitor,TexasRed fluor,GoLoco inh red
Cc1ccccc1Nc1c(-c2cc(Br)ccc2F)nc2ccccn12,2%,-4%,10%,3.2µM*[quencher],nt
NNC(=O)[C@@H](O)[C@H](O)[C@H](O)CO,nt,nt,nt,nt,0%[14.2 µM]
CN(C)Cc1cc(CN(C)C)c(O)c(CN(C)C)c1,nt,5%[201 µM],nt,-3%[201 µM],nt
CCC(=O)NC(c1ccc(C)cc1)c1cc(Cl)c2cccnc2c1O (configuration not stated),-4%,nt,-8%,nt,nt
O=C1NN(c2ccc(Cl)c(Cl)c2)C(=O)/C1=C/c1ccc(-c2ccccc2C(=O)O)o1,?,nt,45µM*,nt,nt
COc1cc([C@@H]2CC(=O)c3c(O)cc(O)cc3O2)ccc1O,6%,-5%,3%,-4%,nt
O=C(CSc1nnc(-c2cccnc2)s1)Nc1ccnc2ccccc12,1%,3%,-21%,-5%,-5%
COc1cccc(C=Nc2cc(C(C)C)c(O)cc2C)c1O,nt,nt,50µM*,nt,nt
CC(C)(C)c1ccc(S(=O)(=O)/C=C\C#N)cc1,28µM*,-2%,2µM*,1%,3%
CC(=O)c1ccc(Nc2c3ccccc3cc3occc23)cc1,0%,-4%,0%,-1%,nt
N[C@@H](Cc1ccc(O)c(O)c1)C(=O)O,-7%,-3%[201 µM],-4%,-2%[201 µM],6%[21.6 µM]
CC1=C(C(=O)OCc2cc(C)on2)N2C(=O)[C@@H](NC(=O)OCc3cc(C)on3)[C@H]2SC1,-5%,nt,-19%,nt,nt
S=C1NC2(CCCCC2)NN1c1ccccc1,18µM*,-2%,-5%,0%,3%
CCC(=O)Nc1nc(=S)ss1,-20%,7%,45µM*,1%,-12%
COc1ccc(-c2cc(C(F)(F)F)nc(NCc3ccco3)n2)cc1OC,22µM*,4%,-11%,-2%,12%
CC/C=C\CCOC(=O)c1ccccc1O,nt,-3%[201 µM],nt,-2%[201 µM],nt
O=S(=O)(NCc1ccccc1)c1ccc(Cl)cc1,?,-2%,-6%,-2%,2%
CCOC(=O)C(=Cc1ccc(-n2cncn2)cc1)C(=O)OCC,2%,2%,16µM*,-1%,4%
CCc1ccc(NC(=O)CSc2ccc(-c3ccco3)nn2)cc1,-5%,2%,79µM*,-4%,1%
Cn1c(=O)c2c(nc(C(=N)SCC(=O)O)n2C)n(C)c1=O,nt,nt,nt,nt,1%[14.2 µM]
O=C(COC(=O)Cc1ccsc1)Nc1cccc(Cl)c1,-6%,nt,1%,nt,nt
CCOC(=O)CSc1nnc2cc(C)c3ccccc3n12,-6%,0%,-4%,2%,4%
O=C(O)c1ccc(Cl)c2c1C1C=CCC1C(c1ccccn1)N2 (configuration not stated),?,?,nt,-3%,10µM*
Cc1ccc(Nc2nc(NCc3ccco3)nc3nccnc23)c(C)c1,nt,nt,-4%,nt,nt
